H9c2 protect = protects H9c2 cardiomyocytes from peroxide injury | H2O2 injury protection, ATPLite, 2 h | protection from H2O2 cell death, % at 20 µM | 0.63% of 360,000 active | AID 588492;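 active means compounds giving at least 50% protection of heart cells from peroxide-induced death in the single-dose screen, raw or plate-pattern-corrected value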;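 further: 0% = DMSO wells with peroxide and 100% = DMSO wells without peroxide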
NR3A LBD binder = modulators (binders) of human NR3A ligand-binding domain; NR3A LBD differential scanning fluorimetry, Tm shift; 0% = protein alone, 100% = glycine-bound protein; 2.5% of 340,000 active; Tm shift relative to glycine control, % at 25 µM;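 active means melting temperature shift of at least 10% of the positive control shift, at one fixed dose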
NTR1 ag = agonists of human neurotensin receptor NTR1; NTR1-U2OS beta-arrestin-GFP spot imaging, agonist mode; activation, % at 20 µM; 0.17% of 330,000 active; P30989;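 active means activation at or above 40% of the spot to cytoplasm intensity ratio, with at least 20 cells analyzed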;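 further: 0% = DMSO without peptide and 100% = 100 nM NTR1 peptide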
AHR activator = activators of human aryl hydrocarbon receptor; P35869; AHR-responsive luciferase reporter cells, luminescence; activation, % at 5 µM; 2.5% of 320,000 active; AID 2796; in the data active means activation above about 47%;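 further: 0% = vehicle wells and 100% = reference agonist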
Target sequence (P35869 whole entry, looked up): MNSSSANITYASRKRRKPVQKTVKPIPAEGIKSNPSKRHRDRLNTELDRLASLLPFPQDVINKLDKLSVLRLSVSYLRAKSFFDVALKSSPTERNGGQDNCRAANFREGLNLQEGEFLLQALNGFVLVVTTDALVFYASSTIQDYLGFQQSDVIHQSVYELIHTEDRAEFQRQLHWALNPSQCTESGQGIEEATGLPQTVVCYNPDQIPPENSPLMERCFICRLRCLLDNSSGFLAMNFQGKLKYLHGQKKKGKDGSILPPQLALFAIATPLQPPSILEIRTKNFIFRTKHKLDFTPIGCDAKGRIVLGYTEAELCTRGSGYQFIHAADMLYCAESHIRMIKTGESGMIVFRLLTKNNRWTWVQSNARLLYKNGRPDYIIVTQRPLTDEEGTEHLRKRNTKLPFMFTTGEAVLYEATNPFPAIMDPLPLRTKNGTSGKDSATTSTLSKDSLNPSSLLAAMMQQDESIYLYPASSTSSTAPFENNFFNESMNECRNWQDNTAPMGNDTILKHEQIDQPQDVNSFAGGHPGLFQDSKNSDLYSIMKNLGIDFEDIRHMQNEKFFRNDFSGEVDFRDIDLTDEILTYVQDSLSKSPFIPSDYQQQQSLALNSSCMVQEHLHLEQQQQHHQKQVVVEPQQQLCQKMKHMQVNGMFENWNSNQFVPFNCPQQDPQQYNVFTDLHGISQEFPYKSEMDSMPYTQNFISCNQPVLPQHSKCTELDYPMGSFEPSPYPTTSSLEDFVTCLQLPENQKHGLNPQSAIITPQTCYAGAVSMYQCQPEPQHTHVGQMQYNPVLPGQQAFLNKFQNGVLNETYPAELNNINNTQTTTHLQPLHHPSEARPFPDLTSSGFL
Mot1-301 SUMO = SUMOylation pathway inhibition by Mot1-301 growth rescue | S. cerevisiae Mot1-301 growth rescue, ATP luminescence, 38.5C; percent above DMSO median, 100 means doubled | 1% of 320,000 active | growth rescue, % at 18.8 µM;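 active means every valid replicate shows activation above 250% relative to neutral control wells; inactive means the rest, any valid replicate at or below 250%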;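 further: OY570 slx delta 5 strain wells were the positive control but not used for scaling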
AI-2 QS mod = modulators of Vibrio harveyi AI-2 quorum sensing system. activity change, % at 7.5 µM. Vibrio harveyi JMH597 AI-2 luminescence/OD600 ratio, 9 h; active compounds read low; strain lacks LuxN and CqsS sensors; 0 = neutral-control median. 0.4% of 300,000 active; in the data active means activity change below about -75%, passing the limit was not always enough;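 further: luminescence divided by OD600 gain over 9 h not by final OD600 alone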
An asterisk follows results filed as active; . = no result given; ! = not confirmed by another sample. An excerpt weighted towards active compounds, which were near 6.2% of everything screened.

SMILES | H9c2 protect | NR3A LBD binder | NTR1 ag | AHR activator | Mot1-301 SUMO | AI-2 QS mod
CCOC(CNC(=O)C(=O)Nc1cc2c3c(c1)CCC(=O)N3CCC2)OCC | 0 | -1 | 0 | 2 | -4 | 42
CC1(C(=O)O)CCCN(C(=O)c2cccnc2Oc2ccccc2)C1 (stereo not drawn) | -3 | . | . | . | . | .
O=C(N/N=C/c1ccc(O)cc1O)c1ccc(CN2C(=O)c3cccc4cccc2c34)cc1 | 52* | 20* | 11 | 4 | 3 | 5
COC(=O)c1cc(NC(=O)c2ccc([N+](=O)[O-])cc2)c(=O)oc1C | -10 | 0 | 0 | -2 | 975* | -10
O=C(Nc1nnc(-c2cccs2)s1)c1cccc(F)c1 | -12 | -7 | 2 | 56* | -15 | 20
COc1ccc(NC(=O)c2cccnc2)c(OC)c1 | 2 | 1 | 1 | 0 | -1 | 15
Cc1cc(C(=O)N/N=C/c2ccccn2)n[nH]1 | 2 | 1 | 1 | 11 | 1 | 25
Cc1cc(NCCCn2ccnc2)n2ncc(-c3ccc(Cl)cc3)c2n1 | -4 | -7 | 2 | 126* | 34 | -1
COC(=O)[C@H](CCSC)NC(=O)Nc1ccc(C)cc1 | -3 | 11* | -1 | 2 | -17 | 13
Cn1nc(-c2ccc(Cl)cc2)c2cc(C(=O)N3CCOCC3)sc21 | -2 | 0 | -3 | 55* | -25 | 14
COc1ccc(S(=O)(=O)Nc2ccc(O)c3ccccc23)cc1 | -13 | -2 | 2 | 61* | -1 | 20
CCOC(=O)c1sc(=S)n(-c2ccccc2OC)c1N | -6 | 16* | 0 | 7 | -18 | -12
Cc1c[n+]([O-])cc(C)c1[N+](=O)[O-] | -1 | -4 | . | . | . | .
CC(C)CC(N)c1csc(NC(=O)C(c2ccccc2)c2ccccc2)n1 (stereo not drawn) | -27 | . | . | . | . | .
CC(C(=O)NC1CCCC1)N(C(=O)Cn1nnc(-c2ccc(F)cc2)n1)c1ccccc1F (stereo not drawn) | 64* | -1 | 1 | 1 | 68 | 6
Cc1cccc2c(=O)cc(C)n(Cc3ccccc3)c12 | -14 | 12* | 9 | 6 | 1 | 1
CC1CC(C)CN(C(=O)COC(=O)CCCN2C(=O)c3cccc4cccc(c34)C2=O)C1 (stereo not drawn) | 4 | 1 | 2 | -3 | -4 | 8
O=S(=O)(N/N=C1/CC(c2ccccc2)Oc2ccccc21)c1ccc(Br)cc1 (stereo not drawn) | -16 | 21* | 7 | 19 | 20 | 31
O=C(COc1ccccc1)Nc1cccc(-c2nn[nH]n2)c1 | 4 | 7 | 2 | 4 | 98 | 27
CCCCN(C(=O)NC(=O)Nc1ccccc1OC)S(C)(=O)=O | 5 | -4 | 0 | 58* | -10 | 18
CC(=O)Nc1ccc(-c2cc(-c3ccccc3)nc(-c3ccccc3)n2)cc1 | -14 | 36* | 4 | 9 | 10 | 10
CC(=O)Nc1nnc(-c2ccc3c(c2)CCCC3)o1 | -20 | -1 | -1 | 59* | 10 | 16
COC(=O)[C@H](CCSC)NC(=O)Nc1cc(C)ccc1C | 5 | 2 | -1 | 2 | -10 | 11
CC1CCC(C(C)C)C(OCC(O)CNC(C)(C)C)C1 (stereo not drawn) | 5 | -1 | 1 | 1 | . | 13
NCCC1CCCC(CCN)N1 (stereo not drawn) | -7 | -1 | 3 | -2 | 4 | .
SMILES | H9c2 protect | NR3A LBD binder | NTR1 ag | AHR activator | Mot1-301 SUMO | AI-2 QS mod
O=C(Nc1ccc(Cl)c(Cl)c1)C1CC(=O)N(c2ccc(Br)cc2)C1 (stereo not drawn) | -24 | 28* | 8 | -2 | 105 | 17
CC(=O)Nc1cccc(OCC(O)Cn2cnc3ccccc32)c1 (stereo not drawn) | 1 | -3 | 5 | 4 | 12 | 12
CS(=O)(=O)c1ccc(-c2cnc3c(NC=O)cc(-c4ccsc4)cn23)cc1 | 81* | . | . | . | . | .
COc1ccc(C(=O)C2CCCN(S(=O)(=O)c3ccccc3F)C2)c(C)c1 (stereo not drawn) | -6 | -1 | 4 | 0 | 173 | 22
CCCOc1cccc(-c2cc(C(=O)NNC(=S)NCC)c3ccccc3n2)c1 | -16 | 14* | 2 | 18 | . | .
COc1cccc(CN2CCCC(C(=O)Nc3ccc(-c4cscn4)cc3)C2)c1 (stereo not drawn) | 15 | 1 | -1 | . | 17 | 13
CC(C)OC(=O)N(C)C[C@@H]1OCc2ccccc2-c2c(n(C)c3ccccc23)C(=O)N([C@@H](C)CO)C[C@H]1C | -4 | . | . | . | . | .
Cc1ccccc1OCCC(=O)Nc1ccc(S(=O)(=O)N2CCCC2)cc1 | -3 | . | . | . | . | .
COC(=O)c1cccc(NC(=S)Nc2ccc(Cl)c(Cl)c2)c1 | -11 | 23* | 1 | 14 | 52 | -8
O=C(Cc1ccccc1)NCC(=O)OCC(=O)c1ccc(Cl)c([N+](=O)[O-])c1 | 26 | 12* | -1 | 6 | -1 | 2
CCCCOc1ccc(C(=O)NCC(=O)NC2CCC(C)CC2)cc1 (stereo not drawn) | -6 | -2 | 1 | 1 | -5 | -1
Oc1c(Cl)cc(Cl)cc1CNc1ccccn1 | -2 | -4 | 0 | . | . | 9
Cc1ccc(CNC(=O)c2cc(-c3cc(C)cc(C)c3O)n[nH]2)cc1 | -17 | 11* | 2 | 37 | 296 | -38
O=c1[nH]c(/C=C/c2ccccc2[N+](=O)[O-])nc2ccccc12 | 19 | 4 | 0 | 79* | -17 | 0
Cc1cc(C)c(C#N)c(Nc2ccc(F)cc2)n1 | -5 | -1 | -2 | 74* | 5 | 8
CCn1c(=N)n(CC(=O)OC)c2ccccc21 | 2 | 2 | -8 | 0 | . | 8
N#CCC(CNc1ncc(C(F)(F)F)cc1Cl)OC(=O)c1ccc(Cl)cc1Cl (stereo not drawn) | -16 | 14* | 14 | 1 | -6 | 19
CCn1c(C)c(C(C)=O)c(NCc2ccccc2)nc1=S | 0 | 14* | -1 | 22 | 4 | -6
O=C(N/N=C/c1cc2cc3c(cc2nc1Cl)OCCO3)c1ccccc1O | 19 | 7 | 1 | 6 | -4 | 14
COc1ccc(CCCNC(=O)C2Cc3c(-c4cccc(C(C)=O)c4)ccnc3O2)cc1 (stereo not drawn) | 20 | . | . | . | . | .
COc1ccccc1CN1CCC(n2nccc2NC(=O)CCc2ccccc2)CC1 | -2 | -1 | 1 | 4 | -5 | 24

Source: PubChem BioAssay (several laboratories)
